# From PubChem BioAssay (NCI)
# The panel holds about 79,000 compounds, 15% with a hit somewhere; the sample as a whole holds those more often. Unmarked numbers belong to inactive results. The source made the active and inactive calls. No stated cut-off is given here; in the data, active means growth inhibition above about 70%; inactive means the rest.
# Tests used:
# [1] = NCI Yeast Anticancer Drug Screen. Data for the rad52 strain (AID 147);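 further: 0% = growth of vehicle-treated control cultures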; conditions: S. cerevisiae rad52 mutant growth inhibition, active compounds read high
# In short: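 Inhibition of yeast growth, referenced to vehicle controls, was the measured output for a strain with defective DNA damage repair.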
# [2] = NCI Yeast Anticancer Drug Screen. Data for the wt1 strain (AID 149);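 further: 0% = growth of vehicle-treated wt1 cultures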; conditions: S. cerevisiae wt1 strain (SPY 50644) growth inhibition, active compounds read high
# In short: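 Readout: yeast growth inhibition, normalised to vehicle controls, in the wt1 strain exposed to test compounds.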
# [3] = NCI Yeast Anticancer Drug Screen. Data for the rad50EPP+ strain (AID 151);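 further: 0% = growth of vehicle-treated control cultures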; conditions: S. cerevisiae rad50 mutant strain, active compounds read high
# In short: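 Genetically defined yeast (rad50EPP+, DNA damage repair alteration) is grown with compound, and inhibition of growth is expressed relative to vehicle-treated controls.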
# [4] = NCI Yeast Anticancer Drug Screen. Data for the mgt1 strain (AID 153); conditions: S. cerevisiae mgt1 mutant growth inhibition, active compounds read high
# In short: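 In the mgt1 strain, test compounds were added and growth inhibition was determined relative to vehicle-treated controls.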
# [5] = NCI Yeast Anticancer Drug Screen. Data for the rad50 strain (AID 155);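 further: 0% = growth of vehicle-only cultures of the same strain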; conditions: S. cerevisiae rad50 strain growth inhibition, active compounds read high
# In short: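 Compounds were tested on a yeast strain with an engineered DNA damage repair alteration; the reported value is growth inhibition normalised to vehicle treatment.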
# [6] = NCI Yeast Anticancer Drug Screen. Data for the mec2-1 strain (AID 157); conditions: S. cerevisiae mec2-1 strain, active compounds read high
# In short: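 Each compound was tested on mec2-1 yeast, a strain altered in DNA damage repair or cell cycle control. Growth inhibition is reported relative to vehicle.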
# [7] = NCI Yeast Anticancer Drug Screen. Data for the rad14 strain (AID 159);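 further: 0% = growth of vehicle-treated control cultures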; conditions: S. cerevisiae rad14 strain growth inhibition, active compounds read high
# In short: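 Compound-treated yeast with a defined DNA-repair lesion; growth inhibition normalised to vehicle-treated cultures.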
# [8] = NCI Yeast Anticancer Drug Screen. Data for the sgs1 mgt1 strain (AID 161);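 further: 0% = growth of cultures given vehicle only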; conditions: S. cerevisiae sgs1 mgt1 strain, active compounds read high
# In short: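 Genetically altered yeast, compound exposure, growth inhibition relative to vehicle.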
# [9] = NCI Yeast Anticancer Drug Screen. Data for the CLN2oe strain (AID 163);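 further: 0% = growth of vehicle-only control cultures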; conditions: S. cerevisiae CLN2oe strain, active compounds read high
# In short: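 First, the altered yeast strain was treated with each compound; second, its growth was measured; finally, inhibition was derived by comparison with vehicle controls.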
# [10] = NCI Yeast Anticancer Drug Screen. Data for the cln2 rad14 strain (AID 165);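 further: 0% = growth equal to vehicle treated cultures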; conditions: S. cerevisiae cln2 rad14 strain, active compounds read high
# In short: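 Test compounds were added to cln2 rad14 yeast cultures; inhibition of growth was then determined by comparison with vehicle treatment.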
# [11] = NCI Yeast Anticancer Drug Screen. Data for the bub3 strain (AID 167); conditions: S. cerevisiae bub3 mutant strain, active compounds read high
# In short: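 Growth of a checkpoint-deficient yeast mutant is measured after compound exposure. Values represent inhibition relative to vehicle.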
# [12] = NCI Yeast Anticancer Drug Screen. Data for the wt2 strain (AID 169);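 further: 0% = growth of vehicle-treated yeast cultures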; conditions: S. cerevisiae wt2 strain growth inhibition, active compounds read high
# In short: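 The panel's yeast strains carry defined changes in DNA repair or cell cycle genes. Each strain is grown with compound, and growth loss is scored relative to vehicle.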
# [13] = NCI Yeast Anticancer Drug Screen. Data for the mlh1 strain (AID 171);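 further: 0% = growth of vehicle-treated control cultures of the same strain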; conditions: S. cerevisiae mlh1 strain growth inhibition, active compounds read high
# In short: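 Inhibition values reflect reduced yeast growth in the presence of compound, referenced to vehicle controls, using a strain chosen for its alteration in DNA repair or cell cycle control.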
# [14] = NCI Yeast Anticancer Drug Screen. Data for the sgs1 strain (AID 173);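 further: 0% = growth of vehicle-only control cultures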; conditions: S. cerevisiae sgs1 mutant, active compounds read high
# In short: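 Vehicle-treated cultures served as reference for growth inhibition of a yeast strain altered in DNA damage repair or cell cycle control after compound exposure.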
# [15] = NCI Yeast Anticancer Drug Screen. Data for the mlh1 rad18 strain (AID 175); conditions: S. cerevisiae mlh1 rad18 strain growth inhibition, active compounds read high
# In short: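 Inhibition values reflect reduced growth of mutant yeast versus vehicle-treated controls following compound exposure; the mutations affect DNA damage repair.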
# [16] = NCI Yeast Anticancer Drug Screen. Data for the rad18 strain (AID 177); conditions: S. cerevisiae rad18 mutant growth inhibition, active compounds read high
# In short: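 Steps: expose repair-mutant yeast to compound; measure growth; express as inhibition relative to vehicle control.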
# [17] = at 5.0 µM (retest, dose inferred, filed as 0.5)
# [18] = at 50.0 µM (retest, dose inferred, filed as 5.0)
structure (smiles),measurement,setting,value
c1ccc(CCN2CCc3ccccc3C2)cc1,growth inhibition,[1]; at 1.2 µM,-1%
same,growth inhibition,[1]; at 3.7 µM,0%
same,growth inhibition,[1]; at 11.0 µM,10%
same,growth inhibition,[1]; at 33.0 µM,12%
same,growth inhibition,[1]; at 100.0 µM,19%
same,growth inhibition,[2]; at 1.2 µM,-1%
same,growth inhibition,[2]; at 3.7 µM,4%
same,growth inhibition,[2]; at 11.0 µM,4%
same,growth inhibition,[2]; at 33.0 µM,6%
same,growth inhibition,[2]; at 100.0 µM,4%
same,growth inhibition,[3]; at 1.2 µM,-3%
same,growth inhibition,[3]; at 3.7 µM,-3%
same,growth inhibition,[3]; at 11.0 µM,-1%
same,growth inhibition,[3]; at 33.0 µM,-4%
same,growth inhibition,[3]; at 100.0 µM,0%
same,growth inhibition,[4]; at 1.2 µM,-2%
same,growth inhibition,[4]; at 3.7 µM,-3%
same,growth inhibition,[4]; at 11.0 µM,4%
same,growth inhibition,[4]; at 33.0 µM,6%
same,growth inhibition,[4]; at 100.0 µM,16%
same,growth inhibition,[5]; at 1.2 µM,1%
same,growth inhibition,[5]; at 3.7 µM,2%
same,growth inhibition,[5]; [17],-9%
same,growth inhibition,[5]; at 11.0 µM,3%
same,growth inhibition,[5]; at 33.0 µM,8%
same,growth inhibition,[5]; [18],49%
same,growth inhibition,[5]; at 50.0 µM,43.9%
same,growth inhibition,[5]; at 100.0 µM,10%
same,growth inhibition,[6]; at 1.2 µM,-3%
same,growth inhibition,[6]; at 3.7 µM,1%
same,growth inhibition,[6]; [17],-10%
same,growth inhibition,[6]; at 11.0 µM,6%
same,growth inhibition,[6]; at 33.0 µM,8%
same,growth inhibition,[6]; [18],1%
same,growth inhibition,[6]; at 50.0 µM,12.8%
same,growth inhibition,[6]; at 100.0 µM,8%
same,growth inhibition,[7]; at 1.2 µM,2%
same,growth inhibition,[7]; at 3.7 µM,10%
same,growth inhibition,[7]; at 11.0 µM,24%
same,growth inhibition,[7]; at 33.0 µM,33%
same,growth inhibition,[7]; at 100.0 µM,29%
same,growth inhibition,[8]; [17],-5%
same,growth inhibition,[8]; [18],49%
same,growth inhibition,[8]; at 50.0 µM,49.8%
same,growth inhibition,[9]; at 1.2 µM,-3%
same,growth inhibition,[9]; at 3.7 µM,-9%
same,growth inhibition,[9]; at 11.0 µM,12%
same,growth inhibition,[9]; at 33.0 µM,28%
same,growth inhibition,[9]; at 100.0 µM,41%
same,growth inhibition,[10]; [17],-6%
same,growth inhibition,[10]; [18],21%
same,growth inhibition,[10]; at 50.0 µM,33.7%
same,growth inhibition,[11]; at 1.2 µM,-1%
same,growth inhibition,[11]; at 3.7 µM,-1%
same,growth inhibition,[11]; [17],24%
same,growth inhibition,[11]; at 11.0 µM,7%
same,growth inhibition,[11]; at 33.0 µM,21%
same,growth inhibition,[11]; [18],74% (active)
same,growth inhibition,[11]; at 50.0 µM,56.8%
same,growth inhibition,[11]; at 100.0 µM,40%
same,growth inhibition,[12]; at 1.2 µM,-1%
same,growth inhibition,[12]; at 3.7 µM,1%
same,growth inhibition,[12]; at 11.0 µM,4%
same,growth inhibition,[12]; at 33.0 µM,8%
same,growth inhibition,[12]; at 100.0 µM,8%
same,growth inhibition,[13]; at 1.2 µM,-2%
same,growth inhibition,[13]; at 3.7 µM,1%
same,growth inhibition,[13]; at 11.0 µM,4%
same,growth inhibition,[13]; at 33.0 µM,11%
same,growth inhibition,[13]; at 100.0 µM,11%
same,growth inhibition,[14]; at 1.2 µM,-1%
same,growth inhibition,[14]; at 3.7 µM,0%
same,growth inhibition,[14]; at 11.0 µM,6%
same,growth inhibition,[14]; at 33.0 µM,18%
same,growth inhibition,[14]; at 100.0 µM,17%
same,growth inhibition,[15]; [17],11%
same,growth inhibition,[15]; [18],71% (active)
same,growth inhibition,[15]; at 50.0 µM,21.9%
same,growth inhibition,[16]; at 1.2 µM,0%
same,growth inhibition,[16]; at 3.7 µM,1%
same,growth inhibition,[16]; at 11.0 µM,8%
same,growth inhibition,[16]; at 33.0 µM,13%
same,growth inhibition,[16]; at 100.0 µM,10%
COC(=O)CC1(O)C(/C=C/c2ccccc2)C(C(=O)OC)C(=O)C(C(=O)OC)C1C(=O)OC (stereo unspecified),growth inhibition,[1]; at 1.2 µM,0%
same,growth inhibition,[1]; at 3.7 µM,0%
same,growth inhibition,[1]; at 11.0 µM,1%
same,growth inhibition,[1]; at 33.0 µM,2%
same,growth inhibition,[1]; at 100.0 µM,13%
same,growth inhibition,[2]; at 1.2 µM,1%
same,growth inhibition,[2]; at 3.7 µM,1%
same,growth inhibition,[2]; at 11.0 µM,1%
same,growth inhibition,[2]; at 33.0 µM,-1%
same,growth inhibition,[2]; at 100.0 µM,-1%
same,growth inhibition,[3]; at 1.2 µM,-7%
same,growth inhibition,[3]; at 3.7 µM,-6%
same,growth inhibition,[3]; at 11.0 µM,-7%
same,growth inhibition,[3]; at 33.0 µM,-6%
same,growth inhibition,[3]; at 100.0 µM,-16%
same,growth inhibition,[4]; at 1.2 µM,-2%
same,growth inhibition,[4]; at 3.7 µM,-3%
same,growth inhibition,[4]; at 11.0 µM,-3%
same,growth inhibition,[4]; at 33.0 µM,13%
same,growth inhibition,[4]; at 100.0 µM,43%
same,growth inhibition,[5]; at 1.2 µM,-1%
same,growth inhibition,[5]; at 3.7 µM,-1%
same,growth inhibition,[5]; [17],-3%
same,growth inhibition,[5]; at 11.0 µM,2%
same,growth inhibition,[5]; at 33.0 µM,1%
same,growth inhibition,[5]; [18],6%
same,growth inhibition,[5]; at 50.0 µM,38.9%
same,growth inhibition,[5]; at 100.0 µM,4%
same,growth inhibition,[6]; at 1.2 µM,-3%
same,growth inhibition,[6]; at 3.7 µM,-1%
same,growth inhibition,[6]; [17],1%
same,growth inhibition,[6]; at 11.0 µM,-4%
same,growth inhibition,[6]; at 33.0 µM,-2%
same,growth inhibition,[6]; [18],20%
same,growth inhibition,[6]; at 50.0 µM,50%
same,growth inhibition,[6]; at 100.0 µM,12%
same,growth inhibition,[7]; at 1.2 µM,-4%
same,growth inhibition,[7]; at 3.7 µM,-1%
same,growth inhibition,[7]; at 11.0 µM,0%
same,growth inhibition,[7]; at 33.0 µM,0%
same,growth inhibition,[7]; at 100.0 µM,2%
same,growth inhibition,[8]; [17],-1%
same,growth inhibition,[8]; [18],23%
same,growth inhibition,[8]; at 50.0 µM,48%
same,growth inhibition,[9]; at 1.2 µM,-2%
same,growth inhibition,[9]; at 3.7 µM,1%
same,growth inhibition,[9]; at 11.0 µM,-2%
same,growth inhibition,[9]; at 33.0 µM,-7%
same,growth inhibition,[9]; at 100.0 µM,39%
same,growth inhibition,[10]; [17],-18%
same,growth inhibition,[10]; [18],44%
same,growth inhibition,[10]; at 50.0 µM,-0.7%
same,growth inhibition,[11]; at 1.2 µM,-4%
same,growth inhibition,[11]; at 3.7 µM,-5%
same,growth inhibition,[11]; [17],-2%
same,growth inhibition,[11]; at 11.0 µM,-2%
same,growth inhibition,[11]; at 33.0 µM,-4%
same,growth inhibition,[11]; [18],6%
same,growth inhibition,[11]; at 50.0 µM,74.2% (active)
same,growth inhibition,[11]; at 100.0 µM,-5%
same,growth inhibition,[12]; at 1.2 µM,-2%
same,growth inhibition,[12]; at 3.7 µM,-2%
same,growth inhibition,[12]; at 11.0 µM,0%
same,growth inhibition,[12]; at 33.0 µM,-1%
same,growth inhibition,[12]; at 100.0 µM,7%
same,growth inhibition,[13]; at 1.2 µM,1%
same,growth inhibition,[13]; at 3.7 µM,-1%
same,growth inhibition,[13]; at 11.0 µM,0%
same,growth inhibition,[13]; at 33.0 µM,1%
same,growth inhibition,[13]; at 100.0 µM,5%
same,growth inhibition,[14]; at 1.2 µM,-1%
same,growth inhibition,[14]; at 3.7 µM,1%
same,growth inhibition,[14]; at 11.0 µM,1%
same,growth inhibition,[14]; at 33.0 µM,4%
same,growth inhibition,[14]; at 100.0 µM,43%
same,growth inhibition,[15]; [17],6%
same,growth inhibition,[15]; [18],30%
same,growth inhibition,[15]; at 50.0 µM,85.3% (active)
same,growth inhibition,[16]; at 1.2 µM,0%
same,growth inhibition,[16]; at 3.7 µM,-2%
same,growth inhibition,[16]; at 11.0 µM,-4%
same,growth inhibition,[16]; at 33.0 µM,3%
same,growth inhibition,[16]; at 100.0 µM,4%
